52 compounds from PubChem BioAssay AID540276 (National Center for Advancing Translational Sciences (NCATS), 2011) can be followed below.

In all, about 300,000 compounds went through this assay and about 5,400 (1.8%) were called active. About 28% were inconclusive and are not listed. For the sample, actives were picked, then their nearest neighbours and some compounds at random. Values without a mark were called inactive. Calls follow the shape of the full dose curve; tested in HEK293 cells.
% is scaled to controls: 0 for no effect and ±100 for the full control effect; potency is read from the fitted curve at half-maximal effect.

A short description of the assay: qHTS for inhibitors of binding or entry into cells for Marburg Virus. The note with it: Marburg virus pseudotyped entry inhibition, cell reporter; series mostly up to 37.8 µM; activity change, negative = inhibition: at the top concentration. Background: In qHTS, concentration-response curves come from the screen itself.
On to `COc1cc(/C=C2/C(=O)NN(c3ccc(F)cc3)C2=O)cc([N+](=O)[O-])c1O`, for which the Potency is 3.55 µM (active). Turning to `O=C1CCCN1C(=O)COc1ccc([N+](=O)[O-])cc1`, the “activity change, negative = inhibition” value is -4.97% [at 46.1 µM].

Take `O=C1NCC(c2ccccc2)(c2ccccc2)C(=O)N1`: the “activity change, negative = inhibition” value is -1.26%.

Take `O=C(NCCc1cccc(F)c1)C1CCCN(c2nc3ccccc3s2)C1` (configuration not stated): the “activity change, negative = inhibition” value was -29.4% [at 46.1 µM]. Take `CN(CC(=O)NCCc1ccc(S(N)(=O)=O)cc1)CC(=O)Nc1ccc(F)c(F)c1F`: the “activity change, negative = inhibition” value was -0.907% [at 46.1 µM]. Same read-out and setting: with `CC(=O)c1cc2c(cc1NC(=O)CN1CCCCCC1)OCO2` the figure was -27.1% [at 46.1 µM]; with `CCN(CC)CCn1c2ccc(Cl)cc2c2nc(C)sc21`, -57.9%.

`CN(CC(=O)NCc1cccnc1)S(=O)(=O)c1cc(Cl)ccc1Cl`: the “activity change, negative = inhibition” value was -29.2%. The same measure, in the same setting: with `O=S(=O)(Nc1ccc2nc(N3CCOCC3)sc2c1)c1ccccc1` the figure was -1.94%. With `O=C(CN1CCCCCC1)N1c2ccccc2Sc2ccc(C(F)(F)F)cc21`, the Potency is 18.3 µM (active). In the case of `CCOc1ccc(C(O)Cc2nc3ccccc3n2C)cc1` (configuration not stated), the “activity change, negative = inhibition” value was 14.5%. For `O=C(COC(=O)Cc1c[nH]c2ccccc12)NCCc1ccccc1`, the “activity change, negative = inhibition” value was -9.54% [at 46.1 µM]. Same read-out and setting: with `Cc1nn(-c2ccc(F)cc2)c(Cl)c1/C=C(/CCC(=O)O)c1nc2ccccc2s1` the figure was 13.4%; with `COc1c(O)ccc2c1-c1c3c(cc4c1C(C2)N(C)CC4)OCO3` (configuration not stated), 3.76%; with `NC(=S)NN=C1CCCC(C(F)(F)F)C1` (configuration not stated), -2.75%.

Take `CC(C)(C)S(=O)(=O)c1ccccc1-c1noc(-c2ccccc2)c1C(N)=O`: the “activity change, negative = inhibition” value was 3.72% [at 46.1 µM]. Turning to `O=C(Nc1cc(C(F)(F)F)ccc1Cl)C(=O)N1CCCCC1`, the “activity change, negative = inhibition” value was 10.1%. With `CCOC(=O)c1sc2nc(CSc3ccccc3)[nH]c(=O)c2c1C`, the Potency is 8.91 µM (active). For `Cc1cc(Cl)ccc1OCC(=O)N(Cc1ccc(N(C)C)cc1)C1CCS(=O)(=O)C1` (configuration not stated), the “activity change, negative = inhibition” value is -10% [at 46.1 µM]. For `CCCCn1c(N)c(N(CC(C)C)C(=O)c2ccc(Br)o2)c(=O)[nH]c1=O`, the “activity change, negative = inhibition” value was 17.7% [at 46.1 µM]. The same measure, in the same setting: with `CCOC(=O)C1(Cc2ccccc2C)CCCN(C(=O)CCc2c(C)noc2C)C1` (configuration not stated) the figure was -26.5% [at 46.1 µM]; with `COc1cc(NC(=O)CSc2ccc(-c3cccnc3)nn2)cc(OC)c1`, -7.05%.

For `CN(C)c1ccc(CNC2C3CC4CC(C3)CC2C4)cc1` (configuration not stated), the Potency is 14.6 µM (active). On to `CCOc1ccc(C(C)=O)cc1COC(=O)CNC(=O)c1cccs1`, for which the “activity change, negative = inhibition” value was 19.3%. Take `Cc1cccc2nc(CSc3nc4[nH]ncc4c(=O)n3-c3cccc(Cl)c3)cc(=O)n12`: the Potency was 7.31 µM (active). Turning to `Oc1cccc(CCc2ccccn2)c1`, the “activity change, negative = inhibition” value was 5.63%.

Take `COc1ccc(N2CCN(CCNC(=O)Nc3cc(Cl)ccc3Cl)CC2)cc1`: the “activity change, negative = inhibition” value is 11.4% [at 46.1 µM]. The same measure, in the same setting: as for `O=C(CCc1nnc2ccc(NCc3ccccc3Cl)nn12)NCC1CCN(C2CCCC2)C1` (configuration not stated), the figure is -0.332% [at 46.1 µM]; as for `COc1ccccc1CNC(=O)[C@@H]1CCCN1C(=O)[C@@H]1Cc2ccccc2CN1C(=O)OC(C)(C)C`, -17.4% [at 46.1 µM]; as for `Cc1cc(O)c(Sc2ccccc2)c(=O)o1`, -11.6% [at 46.1 µM]. Still for that read-out and setting: as for `CC(=O)c1ccc(NC(=O)C(C)OC(=O)c2ccc(NS(=O)(=O)c3ccc4[nH]c(=O)[nH]c4c3)cc2)cc1` (configuration not stated), the figure is 6.38%; as for `O=C(O)C[C@H](C(=O)OC[C@H]1CCCO1)N1CCOCC1`, 20%; as for `COc1ccc(C2(c3ccc(OC)cc3)NC(=O)N(CC(=O)Nc3cc(C)on3)C2=O)cc1`, -25.4% [at 46.1 µM].

`CCOc1ccccc1Nc1nnc(SCC(=O)NCC2CCCO2)s1` (configuration not stated): the “activity change, negative = inhibition” value was -0.761%. Take `CC(=O)c1cccc(-c2ccc(CN3C(CC(C)C)C(=O)N(Cc4cn(CC5CCCCC5)nn4)CCS3(=O)=O)cc2)c1` (configuration not stated): the Potency result was “inactive”. On to `COc1ccc(CNC(=O)c2cc3c(s2)-c2ccccc2OC3)cc1`, for which the Potency is 10 µM (active). With `O=C(COC(=O)COc1ccccc1F)Nc1cccc(S(=O)(=O)N2CCCCC2)c1`, the “activity change, negative = inhibition” value was -2.27%. For the compound `O=C(c1cccc(F)c1)N1CCN(c2ccc([N+](=O)[O-])c(N3CCCCC3)c2)CC1`, the “activity change, negative = inhibition” value was -24%.

With `CCOC(=O)C1CCCN(CCSc2ccc(C)cc2)C1` (configuration not stated), the “activity change, negative = inhibition” value was -4.16%. Turning to `OCC1(CCc2ccccc2)CCN(Cc2ccc3nsnc3c2)CC1`, the “activity change, negative = inhibition” value is 32.1% [at 46.1 µM]. Same read-out and setting: with `CNC(=O)C1CC(=O)N(c2ccc(OCC(=O)Nc3ccccc3C)cc2)C1` (configuration not stated) the figure was 5.17%; with `O=C(OCCOCn1cc(Br)c(=O)[nH]c1=O)c1ccccc1`, -4.74% [at 46.1 µM]; with `Cc1cc(NC(=O)CSc2ncc(C(F)(F)F)cc2Cl)no1`, 8.87% [at 46.1 µM].

`N#CC1=C(SCc2ccc(C#N)cc2)N=C(N)C(c2nc(-c3ccccc3)cs2)C12CCCCC2` (configuration not stated): the Potency is 7.08 µM (active).

Consider `Cc1nnc(SCC(=O)N2c3ccccc3C(C)(c3ccc(Cl)cc3)CC2(C)C)s1` (configuration not stated), for which the Potency was 10 µM (active). Take `O=C(Nc1ccccc1)c1ccc(NC(=O)c2cccs2)cc1`: the “activity change, negative = inhibition” value was -16.6% [at 46.1 µM]. As to `Cc1cccc(-n2c(SCC(N)=O)nc3c(c2=O)C2(CCCCC2)Cc2ccccc2-3)c1`, the Potency is 4.47 µM (active).

In the case of `O=C(c1ccc(Cl)cc1)N1N=C(c2ccccn2)CC1(O)C(F)(F)F` (configuration not stated), the Potency was 7.94 µM (active). `COC(=O)c1ccc(CNC(=O)c2ccc3oc(C(C)C)nc3c2)cc1`: the “activity change, negative = inhibition” value is 8.4%.

On to `Cc1ccc(OCC(=O)Oc2ccccc2[N+](=O)[O-])cc1`, for which the “activity change, negative = inhibition” value is -5.93%. The same measure, in the same setting: as for `O=C(CN(Cc1ccccc1)C(=O)CCC(=O)Nc1ccccn1)NCCc1ccccc1`, the figure is 0.694% [at 46.1 µM]; as for `COc1ccc(OC)c(NC(=O)C2CCCN2S(=O)(=O)c2cccc3nsnc23)c1` (configuration not stated), -13.2% [at 46.1 µM].
